Laboratory results as given in PubChem BioAssay AID1053144 (Broad Institute, 2014).
About 160 (4.7%) of roughly 3,400 compounds were called active.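 How the source made its calls: active means fitted curve reaches 30% activation at a concentration no higher than the top valid tested dose, luminescence rising; inconclusive means no clear call, values can overlap the other calls; inactive means signal moving opposite to the expected increase, plus the rest.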 These entries were drawn from the full list. Results with a measured potency or affinity are listed apart.

Assay: Wnt/beta-catenin signaling activators, dose response, cell-based, iPS-derived NPC, luciferase, Wnt3a, cherry-pick (AID 1053144);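 further: Wnt3a stimulus is conditioned medium from Wnt3a-transfected mouse L cells at 5% in well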
Settings: NPC TCF/LEF luciferase reporter, Wnt3a EC25, 24 h; series mostly up to 26 µM

activation, inactive:
O=c1c2cc(-c3ccccc3)sc2nc2n1CCC2, CCOC(=O)c1sc2nc(-c3cccnc3)ccc2c1N, CC(C)c1[nH]nc2c1C(C1C=CCCC1)C(C#N)=C(N)O2 (stereo not given), COc1ccc2cc(CCNC(=O)c3ccco3)c(=O)[nH]c2c1, CCCNC(=O)c1cc(-c2ccc3c(c2)OCO3)on1, CCCNC(=O)c1oc2ccc3c(c2c1C)C(=O)CC(C)(C)O3, Cc1cccn2cc(-c3ccc(F)cc3)nc12, c1ccc(-c2ccc3ccccc3n2)cc1, COc1cc2ccc(-c3ccc4ccccc4n3)cc2cc1OC, Cc1occc1C(=O)NNC(=O)c1ccccc1F, CCCCNc1c(-c2ccc(-c3cccc(Cl)c3)cc2)nc2ccccn12, COc1ccc(C)cc1NC(=O)CSc1nnnn1Cc1ccccc1, COC(=O)c1cc2c(s1)-c1ccc(OC)cc1CC2, COCCNC(=O)c1cc2sc3ccccc3c2s1, CCC1CCC(NC(=O)Nc2cccc(OC)c2)CC1 (stereo not given), Oc1ccc(-c2cnc3ccccc3n2)cc1, Cc1cc2ncc(-c3ccccc3)nc2cc1C, CCC(=O)n1nc(-c2ccc(Cl)cc2)nc1SC, CCCCC12CN3CCN(CC(C3)/C1=N\NC(=O)c1ccccc1N)C2, CN(C)c1cccc(-c2csc(N3CCC(C(N)=O)CC3)n2)c1, Cc1ccc(C(=O)COC(=O)c2cccc(O)c2)s1, Cn1cccc1C(=O)OCC(=O)c1ccc(Br)s1, CCOc1ccc(N2C(=O)CC(SCCN)C2=O)cc1 (stereo not given), O=C(Nc1ccccc1)C1=C[C@@H](C2CC2)C[C@@H](OCc2ccc(CO)cc2)O1, O=C1c2ccccc2C(=O)C1c1ccnc2ccccc12, O=C1/C(=C/c2ccc(O)cc2)COc2ccccc21, O=C(Nc1nccs1)c1c(O)c2c([nH]c1=O)CCCC2, O=C(Nc1ccc2ccccc2c1)c1cccc(F)c1, Cc1ccc2cc(NC(=O)c3ccccc3)ccc2n1, COc1cccc(-c2nc(-c3ccccn3)no2)c1OC, CN(C(=O)c1cc2c(=O)n3ccccc3nc2n1C)C1CCCCC1, Brc1ccc(-c2noc(-c3ccccc3)n2)o1, Brc1ccc(-c2nc(-c3ccccc3)no2)o1, O=C(c1ccc(-c2cccc(Cl)c2Cl)o1)N1CCOCC1, O=C(c1ccc(-c2ccccc2Cl)o1)N1CCCCCCC1, CC(C)(C)c1ccc(OCc2ccc(C(=O)NCc3cccnc3)o2)cc1, O=c1ncn(-c2cccc(Cl)c2)c2ccccc12, O=C(Nc1nccs1)c1ccc(N2CCOCC2)c([N+](=O)[O-])c1, O=C(N/N=C/c1cccc(OCc2ccccc2)c1)c1cccs1, Cc1occc1C(=O)N/N=C/C(Br)=C\c1ccccc1, COc1ccc(CN2C(=O)C(C)S/C2=N/N=C/c2ccco2)cc1 (stereo not given), CCCc1cc(C(=O)NC2CCCCC2)no1, CC(=O)Nc1nc2cc3c(cc2s1)OCCO3, O=C(Nc1nc2cc3c(cc2s1)OCCO3)c1cccs1, Cc1c(C(=O)Nc2ccc(Br)cc2)cnn1C, Nc1nc(N)nc(-c2cccc(Br)c2)n1, Cc1ccc(F)c(CNC(=O)C2(C)CCCN2C(=O)C(C)C)c1F (stereo not given), O=C(Nc1cccc(-c2ccc(N3CCOCC3)nn2)c1)c1ccc([N+](=O)[O-])cc1, Cc1ccc(C(=O)Nc2cccc(-c3ccc(N4CCOCC4)nn3)c2)cc1, N/C(=N\OC(=O)c1ccc(Cl)cc1Cl)c1cccnc1, CN(C)Cc1c(C(=O)Nc2ccccc2)[nH]c2ccccc12, COc1ccc(C(=O)Nc2cccc(C)c2)cc1, CC1CCN(C(=O)CNC(=O)c2ccc(Br)o2)CC1, COc1cccc(/C=C/c2ccccn2)c1O, O=C(c1cnn(-c2cccc(F)c2)c1)c1ccccc1O, COc1ccccc1NC(=O)COc1ccccc1C(=O)c1cnn(-c2ccccc2)c1, CC(O)C(NS(=O)(=O)c1ccc(Cl)cc1)C(=O)OCCOc1ccc(F)cc1 (stereo not given), Cc1cnc(NC(=O)c2sc(Nc3ccccc3)nc2N)o1, CC(C)NC(=O)N(C)C[C@H]1Oc2ccc(NC(=O)Nc3ccccc3)cc2C(=O)N([C@H](C)CO)C[C@@H]1C, COc1cccc(CSc2nc3ccccc3[nH]2)c1, COc1cc2sc3cc(NCc4ccc(C)o4)ccc3c(=O)c2cc1OC, COc1ccc(Nc2n[nH]c(C)c2[N+](=O)[O-])cc1, CCOC(=O)C1=C(Nc2ccc(OC)cc2)OCC1=O, CCOc1ccc(C(=O)N(CC(=O)Nc2cccc(C)c2C)CC2CCCO2)cc1OC (stereo not given), COc1ccc(-c2nnc(-c3cccnc3)o2)cc1, COc1ccc(S(=O)(=O)N2CCOCC2)cc1NC(=O)c1ccc2c(c1)OCCO2, C#CCOC(=O)CCCC(=O)Nc1ccccc1OC, C=CCn1c(C)nc2c(sc3nc4c(cc32)COC(C)(C)C4)c1=O, COc1cc(/C=N/Nc2ccc(C(F)(F)F)cn2)ccc1O, CCOc1ccc(/C=N/NC(=O)Cn2ccnc2C)cc1, O=C1NC(c2ccccc2Cl)=N/C1=C/c1ccco1, c1ccc(-c2cn(CC3CCCCC3)nn2)cc1, COc1cc(C#Cc2ccc3cc(CCO)oc(=O)c3c2)cc(OC)c1, O=c1oc(CCCO)cc2ccc(C#Cc3ccsc3)cc12, CCOC(=O)C1(Cc2cccc(OC)c2)CCCN(C(=O)c2ccccc2C)C1 (stereo not given), Brc1ccsc1/C=N/Nc1ccccc1, Cc1cccc(C(=O)c2c(N)sc3c2CCCC3)c1, CC(=O)Nc1ccc(NC(=O)CN(c2ccccc2Cl)S(C)(=O)=O)cc1, O=C(c1ccccc1)c1ccc(-c2ccc(O)cc2)cc1, CC(C)OC(=O)c1ccc2nc3ccccc3nc2c1, Cc1nc(C)c(-c2csc(Nc3cccc(O)c3)n2)s1, COc1cccc(NC(=O)c2cccc(Cl)c2)c1, O=C(Nc1nc2ccccc2[nH]1)c1cccc(Cl)c1, O=C(CSc1nncs1)NCCCc1ccccc1, Cc1nc(-c2ccc(NC(=O)c3ccccc3Br)cc2)cs1, CC1=CC(=C2C(=O)c3ccccc3C2=O)C=C(C)N1Cc1ccco1, CCCC(=O)Nc1sc(C(=O)Nc2cccc(N)c2)c(C)c1C(=O)OC, COC(=O)c1c(NC(C)=O)sc(C(=O)Nc2ccccc2F)c1C, CCCc1nc2oc3c(NCC(C)O)ncnc3c2c2c1CCCC2 (stereo not given), Cc1ccsc1C(=O)OCC(=O)c1ccc[nH]1, Cc1ccsc1C(=O)OCC(=O)N(C)C1CCCCC1, Cc1ccnc(NC(=O)C2COc3ccccc3O2)c1 (stereo not given), CC(=Nc1ccccc1O)c1sc2ccccc2c1O, CC(=Nc1ccc(C)cc1)c1sc2ccccc2c1O, CCCC(=O)Nc1ccc(C#Cc2ccccc2)cc1, O=C(NN1C(=O)C2C3c4ccccc4C(c4ccccc43)C2C1=O)C1CC1 (stereo not given), O=C(O)CC(CN1C(=O)c2ccccc2C1=O)c1ccccc1 (stereo not given), c1ccc(-c2noc(C3CCCCC3)n2)nc1, Nc1ccc2c(c1)C(=O)c1ccccc1C2=O, CCc1ccc(NC2=CC(=O)C(=O)c3ccccc32)cc1, CC(C)NC(=O)c1cc(-c2ccc3c(c2)OCO3)on1, Cc1ccc(S(=O)(=O)N2CCN(C(=O)Cn3c(=O)cnc4ccccc43)CC2)c(C)c1, COc1ccccc1CN(C)C(=O)C1COc2ccccc2O1 (stereo not given), Cc1ccc(/C=C/C(=O)Nc2cc(C)on2)cc1, CC(=O)Nc1ccc(C(=O)COC(=O)C2CC2)c(F)c1, CCCC(=O)Nc1ccc(C(=O)COC(=O)C2CC2C)cc1 (stereo not given), Cc1ccc(OCC(=O)O/N=C(\N)c2ccccn2)cc1C, COc1ccc2nc(Nc3ccccc3OC)sc2c1, Cc1cc(Cl)ccc1OCc1nnc(-c2ccccc2C)o1, COc1ccccc1-c1nc(COc2ccc(Cl)cc2Cl)no1, CCOc1ccc(NC2c3ccccc3C(=O)N2c2ccc(Cl)cn2)cc1 (stereo not given), O=C(CN1C(=O)CCC1=O)Nc1nc(-c2ccc3ccccc3c2)cs1, CCN(CC)S(=O)(=O)c1ccc(O)c(NC(=O)COc2ccc(S(=O)(=O)N3CCOCC3)cc2)c1, O=C1NC(=Nc2ccccc2)S/C1=C/c1cccs1, Cc1ccc(N/C=C2/Sc3ccccc3NC2=O)cc1, COC(=O)[C@@H](Cc1c[nH]c2ccccc12)NC(=O)c1ccc2c(c1)OCO2, CCCCNC(=O)C1CC(c2cccc(F)c2)=NO1 (stereo not given), COc1ccc(CNC(=O)C(=O)NCC(c2ccco2)N2CCOCC2)cc1 (stereo not given), O=C(COc1ccc(Cl)cc1Br)NC(=O)NC1CCCC1, Cc1ccc(C(=O)Nc2ccc3c(c2)OCO3)cc1Cl, O=C(NCCc1c[nH]c2ccccc12)c1cc(Cl)c2c(c1)OCO2, O=C(Nc1ccc(F)cc1F)c1cc2ccccc2oc1=O, COc1ccc(/C(N)=N/OC(=O)C2CCCCC2)cc1, Cc1ccc(NC(=O)c2sccc2C)cc1[N+](=O)[O-], Cc1cccnc1NC(=O)c1cc2ccccc2oc1=O
